# Bioassay records as filed in PubChem BioAssay.
# Tau fluor cs – counter-screen for tau fibril formation inhibitors. tau K18 P301L Alexa594 fluorescence, heparin fibrillization. Potency, µM (top dose mostly 57.7 µM), for inactives: at the top dose activity change, negative = decrease. 280,000 compounds, 0.93% hits. AID 1463; note: nearly all actives have a fitted effect of over 55% in size
#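 Human K18 P301L tau (15 uM unlabeled plus 0.24 uM Alexa 594-labeled, final) in 100 mM sodium acetate pH 7 was mixed with compound and 20 uM heparin and incubated 6 hr at 37 C.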
# NPSR antag – neuropeptide S receptor (human) antagonism, cAMP; CHO-NPSR cells, cAMP TR-FRET, antagonist mode; Potency, µM (doses to about 38.3 µM), for inactives: top-dose activity change, negative = inhibition, usual class: inhibitors; 220,000 compounds, 1% hits; note: nearly all actives have a fitted effect of over 50% in size
# Target sequence (Q6W5P4 whole entry, looked up): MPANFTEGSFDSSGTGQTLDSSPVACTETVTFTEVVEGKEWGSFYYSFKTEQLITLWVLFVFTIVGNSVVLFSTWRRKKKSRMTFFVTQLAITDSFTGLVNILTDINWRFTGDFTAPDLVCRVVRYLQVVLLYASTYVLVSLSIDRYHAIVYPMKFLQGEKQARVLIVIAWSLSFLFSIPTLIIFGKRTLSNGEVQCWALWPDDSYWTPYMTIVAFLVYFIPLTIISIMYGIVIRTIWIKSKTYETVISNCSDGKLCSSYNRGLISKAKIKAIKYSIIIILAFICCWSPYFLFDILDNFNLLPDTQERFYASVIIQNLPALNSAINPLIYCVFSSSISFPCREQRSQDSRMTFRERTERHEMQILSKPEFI
# HPGD block – inhibitors of human 15-hydroxyprostaglandin dehydrogenase (HPGD). AID 894. Potency, µM, inactives show at the highest dose activity change, negative = inhibition, most hits filed as inhibitors. 150,000 compounds, 4.3% hits. P15428. purified HPGD, NADH fluorescence kinetic, PGE2 substrate; active = well fitted inhibition curve with a large enough effect, not every such curve was filed as active; inconclusive = small, poorly fitted or top-dose-only effect, or another doubt; inactive = no such curve, though single readings can be large or run the other way
# Target sequence (P15428 whole entry, looked up): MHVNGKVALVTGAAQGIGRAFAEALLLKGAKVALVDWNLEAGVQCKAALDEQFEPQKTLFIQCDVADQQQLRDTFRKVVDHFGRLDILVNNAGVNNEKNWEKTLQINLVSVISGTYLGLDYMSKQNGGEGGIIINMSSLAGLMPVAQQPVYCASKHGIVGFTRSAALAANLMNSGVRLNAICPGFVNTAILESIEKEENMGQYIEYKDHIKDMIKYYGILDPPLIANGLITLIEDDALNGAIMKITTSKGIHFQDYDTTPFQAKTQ
#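 20 nM HPGD preincubated 15 min at room temperature with compound in 50 mM Tris-HCl pH 8, 0.01% Tween 20. Started with 1 mM NAD+ and 30 uM prostaglandin E2; NADH fluorescence (360/450 nm) read 5 times over 30-s intervals, last minus first.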
# Tau fibril ThT – tau fibrillization inhibition (ThT binding) | recombinant tau K18 P301L (four-repeat tau fragment), heparin-induced fibrillization, ThT fluorescence | Potency, µM (top dose mostly 57.4 µM), for the others: at the highest dose activity, negative = inhibition, usual class: inhibitors | 270,000 compounds, 2.1% hits | AID 1460; note: nearly all actives have a fitted effect of over 55% in size
# Target sequence (P10636 561-689 P618L limits assumed): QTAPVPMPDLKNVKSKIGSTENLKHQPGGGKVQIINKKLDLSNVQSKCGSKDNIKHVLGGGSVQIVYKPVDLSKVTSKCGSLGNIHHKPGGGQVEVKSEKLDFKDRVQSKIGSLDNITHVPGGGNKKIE
#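 Recombinant human tau K18 fragment […] carrying P301L, 15 uM unlabeled plus 0.24 uM Alexa 594-labeled, was fibrillized with 20 uM heparin in 100 mM sodium acetate pH 7 for 6 hr at 37 C; 30 uM ThT fluorescence read after 1 hr.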
# ALDH1A1 inh – inhibitors of human aldehyde dehydrogenase 1A1. 220,000 compounds, 7.3% hits. P00352. Potency, µM (highest dose often 75.3 µM), for inactives: top-dose activity, negative = inhibition, most hits filed as inhibitors. AID 1030. Purified ALDH1A1, NADH fluorescence, propionaldehyde substrate; active = well fitted inhibition curve with a large enough effect, not every such curve was filed as active; inconclusive = small, poorly fitted or top-dose-only effect, or another doubt; inactive = no such curve, though single readings can be large or run the other way;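 note: plate controls were no enzyme wells and a reference inhibitor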
# Tau fibril FP – blocks human tau fibril formation measured by polarization; K18 P301L tau heparin fibrillization, Alexa594 FP, 6 h; Potency, µM (top dose mostly 57.7 µM), without a hit: at the highest dose activity, negative = inhibition, most hits filed as inhibitors; AID 1468; 280,000 compounds, 0.39% hits; P10636; note: nearly all actives have a fitted effect of over 55% in size
#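 Steps: dispense K18 P301L tau (15 uM plus 0.24 uM Alexa 594 tracer, final) in pH 7 sodium acetate; add compound; add heparin (20 uM final); incubate 6 hr, 37 C; add ThT (30 uM final); after 1 hr ambient, read FP.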
# * hit, by the source's call; ? = inconclusive; . = no result shown; [ ] = another dose, or the depositor's remark. Sampled rows, rich in hits. Any-hit rate of the full collection: about 9.5%. Unless noted, calls come from the whole dose curve; as a rule, active = well fitted curve in the direction sought with a large enough effect; inconclusive = small, poorly fitted or top-dose-only effect, or another doubt; inactive = no such curve, though single readings can be large; an effect the other way counts as inactive or inconclusive. Unless noted, % is set by controls: 0 for no effect and ±100 for the full control effect; potency is the fitted concentration of half-maximal effect.
SMILES,Tau fluor cs,NPSR antag,HPGD block,Tau fibril ThT,ALDH1A1 inh,Tau fibril FP
Cc1nn(-c2ccccc2)c(Cl)c1C(=O)NCc1cccs1,-10.3%,-5.3%[46.1 µM],10µM*,-5.4%,-1.4%,5.4%
O=C(COc1ccc(Cl)cc1Cl)NCc1ccco1,-7.3%,11.0%[46.1 µM],?,-15.3%,0.2%,-2.0%
O=C(N/N=C/c1cn(-c2ccccc2)nc1-c1cc2ccccc2o1)c1ccccc1Br,3.7%,-13.9%,?,6.4%,?,7.4%
Cc1ccc2cc(C)c(SCC(=O)NCc3ccco3)nc2c1,-5.5%,?,.,-17.5%,14.1µM*,5.3%
CSc1sc(C)cc1C=O,2.4%,11.1%,.,0.8%,?,5.3%
COc1ccc(N2CCCn3c2nc2c3c(=O)n(Cc3ccccc3F)c(=O)n2C)c(OC)c1,-21.0%,-19.7%[46.1 µM],?,-12.5%,11.2µM*,2.0%
COc1ccc(/C=N/NC(=O)c2ccc(O)cc2)cc1CN1CCCc2ccccc21,14.1µM*[quencher],?,-14.2%,?,-4.8%,?
CCN(CC)c1ccc(NC(=O)Nc2ccccc2C(F)(F)F)cc1,-11.2%,-14.2%[46.1 µM],-8.1%,-5.2%,3.98µM*,8.6%
COc1cccc(/C=N/Nc2ncnc3scc(-c4ccccc4)c23)c1OC,?,?,17.8µM*,?,?,?
O=C(c1ccc(F)cc1)N1CCCCC(Sc2nnnn2-c2ccccc2)C1=O (stereo unspecified),-20.7%,-22.7%[46.1 µM],-16.7%,-2.1%,4.47µM*,3.5%
COc1ccc(-c2cc(C(=O)OCC(=O)c3cccc([N+](=O)[O-])c3)c3cc(C)ccc3n2)cc1,-15.5%,2.4%,-2.2%,-0.3%,11.8%,-2.4%
Nc1ccn([C@@H]2O[C@H](COC(=O)C34CC5CC(CC(C5)C3)C4)[C@@H](O)[C@@H]2O)c(=O)n1,.,.,-14.2%,.,-9.2%[13.5 µM],.
COc1ccc2c(c1)NC1(O)c3ccccc3C(=O)C21O (stereo unspecified),-1.5%,6.3%[46.1 µM],-3.4%,-9.7%,3.5%,2.5%
Cc1cccc(C(=O)c2c(N)sc3c2CCC(C)C3)c1 (stereo unspecified),?,-1.8%[46.1 µM],.,?,7.94µM*,-15.6%
Cc1ccc(NC(=O)Cn2cnc3cc([N+](=O)[O-])ccc3c2=O)c(Cl)c1,?,-13.9%,.,-10.7%,2.82µM*,4.0%
O=C(Nc1nnc(SCC(=O)N2CCOCC2)s1)c1ccccc1,-4.0%,-12.3%,31.6µM*,1.0%,-7.4%,3.9%
COc1ccc(CC(NC(C)=O)C(=O)NC2CCN(c3nnnn3-c3ccccc3)CC2)cc1 (stereo unspecified),0.7%,11.0%[7.67 µM],-8.3%,1.2%,2.51µM*,-3.6%
C=CC(C1=CC(=O)C(OC)=C(OC)C1=O)c1ccccc1 (stereo unspecified),25.1µM*[quencher],.,20µM*,12.6µM*,0.3%,?
Cc1nn(C)c(Oc2ccccc2)c1CCNC(=O)CCl,-1.7%,-1.0%,.,-6.9%,22.4µM*,-3.2%
CCc1ccccc1NC(=O)Cn1nc(-c2cc(C)ccc2C)c2c(c1=O)CCCC2,-4.2%,.,.,-14.6%,.,-7.4%
Cc1onc(-c2ccccc2)c1C(=O)N1CCCSC1=Nc1ccccc1,-15.8%,?,-19.8%,2.9%,11.2µM*,1.3%
CC(=O)Cc1nsc(Nc2ccc3c(c2)OCCO3)n1,-21.5%,-20.8%[46.1 µM],20µM*,?,3.16µM*,13.2%
CCOC(=O)c1ccc(Cl)c(NC(=O)c2cccnc2)c1,-1.1%,-3.3%,.,-0.1%,11.2µM*,5.6%
CC(=O)Nc1ccc(S(=O)(=O)N2CCSC2c2ccco2)cc1 (stereo unspecified),5.2%,9.0%,.,0.6%,?,-1.3%
CC(C)(C)NC(=O)CSc1nc(N)c(-c2ccccc2)c(=O)[nH]1,-11.4%,-5.1%,.,-8.8%,2.9%,-0.8%
SMILES,Tau fluor cs,NPSR antag,HPGD block,Tau fibril ThT,ALDH1A1 inh,Tau fibril FP
COC(=O)c1c(SCC(=O)Nc2ccccc2OC)[nH]c2ccccc2c1=O,?,.,.,14.1µM*,.,3.5%
CCc1nn(CC(=O)N(C)Cc2ccccc2)c(=O)c2cc3sccc3n12,-10.2%,.,.,-9.5%,.,-6.8%
CN1C(=O)NC(c2ccc(O)cc2)C(C(=O)c2cccs2)C1(O)C(F)(F)F (stereo unspecified),-1.7%,-9.9%[46.1 µM],-4.7%,0.4%,7.94µM*,3.3%
CCCN1Cc2cccc(C(=O)NC(C)c3cccs3)c2C1=O (stereo unspecified),-3.5%,-11.4%[46.1 µM],-8.4%,-5.4%,3.98µM*,5.2%
Cc1cccc(CSc2ncnc3ccccc23)c1,-17.1%,-36.1%,.,?,-2.4%,-16.6%
Cc1ccc(Nc2cc(C)nn2-c2nc(C)cc(=O)[nH]2)cc1,-9.0%,?,-16.4%,?,?,9.9%
Cn1c(=O)cc(SCC(=O)NCCC2=CCCCC2)c2ccccc21,-6.1%,-3.1%,7.08µM*,-3.6%,?,1.7%
O=S(=O)(c1ccc(OCC2CO2)cc1)c1ccc(OCC2CO2)cc1 (stereo unspecified),-12.3%,-6.2%,.,-6.8%,?,-3.0%
Cc1ccccc1Oc1cc(-n2ncc(Cl)c(Cl)c2=O)ncn1,-12.0%,2.51µM*,-16.7%,10µM*,1.58µM*,?
C(=N\n1cnnc1SCc1ccccc1)/c1ccco1,-15.0%,-6.1%[46.1 µM],-10.2%,-20.3%,?,-6.4%
CCN1CCC2(CC1)N=C(c1ccc(F)cc1)C(=S)N2C(=O)c1ccc(C(C)(C)C)cc1,-19.0%,?,.,?,28.2µM*,-9.0%
O=C(C(Sc1ccccc1)c1ccccc1)N1CCOCC1 (stereo unspecified),-5.1%,17.0%,0.3%,-1.8%,22.4%,11.1%
COC(=O)N[C@H](c1ccccc1)[C@@]1(C)C[C@@H]1[C@@H](C)C(=O)Nc1ccc2ccccc2c1,-25.9%,.,-23.4%,-4.2%,7.94µM*,?
CN(C)c1ccc(N=Cc2ccco2)cc1,?,7.94µM*,-29.2%,?,5.01µM*,?
Cc1ccc(S(=O)(=O)NC2=C(N3CCN(Cc4ccccc4)CC3)C(=O)c3ccccc3C2=O)cc1,-25.3%,-13.8%[46.1 µM],-11.2%,?,-0.9%,5.7%
CCOC(=O)Cc1csc(NC(=O)c2sc3nc4cc(C)ccc4cc3c2N)n1,?,-23.8%,-4.2%,2.51µM*,7.6%,14.2%
CCOC(=O)C(C)NC(=O)C1CCN(c2ncnc3c2nc2n3CCCCC2)CC1 (stereo unspecified),2.9%,.,.,3.7%,.,3.0%
CC(C(=O)O)C1CCC2C3CC=C4CC(O)CC[C@@]4(C)C3CC[C@]12C (stereo partly specified),-8.5%,.,1.8%,-17.7%,1.9%,-11.1%
CC1CCN(S(=O)(=O)c2ccc3c(c2)N(CC(=O)NC(C)c2ccccc2)C(=O)CS3)CC1 (stereo unspecified),-24.7%,.,.,-16.3%,.,-5.0%
Cc1ccc(S(=O)(=O)N(CC(=O)O)Cc2cccc(C)c2)cc1,.,.,3.8%,.,-2.9%,.
